Reference: PubChem BioAssay AID1159580 (chemical genetic matrix, 2015)
Several values for one entry are separate records, joined by “and”; a condition that tells them apart may be missing. Equal values may be shown once. Out of some 5,500 compounds screened, about 2,000 (36%) were called active. Inconclusive results (about 18%) are left out. Rule as the data show it: active = normalized growth mostly below about 0.91 (no sharp cut-off); inconclusive = no clear call, values can overlap the other calls; inactive = mostly above about 0.92. This is one part of the list.

Assay: chemical genetic growth profiling, strain panel (AID 1159580);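 also: tested at 20 µM; growth read once vehicle control cultures reached saturation at 30 °C; 1 = growth at the plate median or of vehicle wells; lower values mean less growth of the strain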
Conditions: growth OD

Measured: normalized growth

NC(N)=NC(N)=Nc1ccccc1
inactive: S. cerevisiae deletion strains, locus YJR066W, strain TOR1, stronger effect = lower value 0.931 | S. cerevisiae deletion strains, locus YKL009W, strain mrt4, stronger effect = lower value 0.998 | S. cerevisiae deletion strains, locus YKL068W, stronger effect = lower value 0.996 | S. cerevisiae deletion strains, locus YKL085W, strain MDH1 (second series), stronger effect = lower value 1 | S. cerevisiae deletion strains, locus YKL085W, strain MDH1, stronger effect = lower value 1 | S. cerevisiae deletion strains, locus YKL160W, strain elf1, stronger effect = lower value 0.991 | S. cerevisiae deletion strains, locus YKL190W, strain CNB1, stronger effect = lower value 1 | S. cerevisiae deletion strains, locus YKR001C, strain vps1, stronger effect = lower value 0.994 | S. cerevisiae deletion strains, locus YKR026C, strain gcn3, stronger effect = lower value 1 | S. cerevisiae deletion strains, locus YKR091W, strain srl3, stronger effect = lower value 0.994 | S. cerevisiae deletion strains, locus YLL001W, strain dnm1, stronger effect = lower value 0.982 | S. cerevisiae deletion strains, locus YLL026W, stronger effect = lower value 1 | S. cerevisiae deletion strains, locus YLL041C, strain sdh2, stronger effect = lower value 1 | S. cerevisiae deletion strains, locus YLR027C, strain aat2, stronger effect = lower value 1 | S. cerevisiae deletion strains, locus YLR039C, strain RIC1, stronger effect = lower value 1.05 | S. cerevisiae deletion strains, locus YLR058C, strain SHM2, stronger effect = lower value 1.02 | S. cerevisiae deletion strains, locus YLR102C, strain apc9, stronger effect = lower value 0.994 | S. cerevisiae deletion strains, locus YLR113W, strain HOG1, stronger effect = lower value 0.988 | S. cerevisiae deletion strains, locus YLR221C, strain rsa3, stronger effect = lower value 1 | S. cerevisiae deletion strains, locus YLR258W, strain gsy2, stronger effect = lower value 0.988 | S. cerevisiae deletion strains, locus YLR262C, strain YPT6 (second series), stronger effect = lower value 0.985 | S. cerevisiae deletion strains, locus YLR262C, strain YPT6, stronger effect = lower value 1.05 | S. cerevisiae deletion strains, locus YLR268W, strain sec22, stronger effect = lower value 0.997 | S. cerevisiae deletion strains, locus YLR320W, strain mms22, stronger effect = lower value 0.993 | S. cerevisiae deletion strains, locus YLR330W, strain CHS5, stronger effect = lower value 1.01 | S. cerevisiae deletion strains, locus YLR342W, strain FKS1 (second series), stronger effect = lower value 1.02 | S. cerevisiae deletion strains, locus YLR342W, strain FKS1, stronger effect = lower value 1 | S. cerevisiae deletion strains, locus YLR357W, strain rsc2, stronger effect = lower value 0.998 | S. cerevisiae deletion strains, locus YLR370C, strain arc18, stronger effect = lower value 1.01 | S. cerevisiae deletion strains, locus YLR371W, strain rom2, stronger effect = lower value 0.986 | S. cerevisiae deletion strains, locus YLR384C, strain iki3, stronger effect = lower value 0.999 | S. cerevisiae deletion strains, locus YLR418C, strain cdc73, stronger effect = lower value 0.951 | S. cerevisiae deletion strains, locus YML016C, strain PPZ1, stronger effect = lower value 1.02 | S. cerevisiae deletion strains, locus YML032C, strain rad52, stronger effect = lower value 0.991 | S. cerevisiae deletion strains, locus YML120C, strain ndi1, stronger effect = lower value 0.995 | S. cerevisiae deletion strains, locus YML124C, strain tub3, stronger effect = lower value 0.991 | S. cerevisiae deletion strains, locus YMR058W, strain fet3, stronger effect = lower value 1 | S. cerevisiae deletion strains, locus YMR078C, strain ctf18, stronger effect = lower value 0.998 | S. cerevisiae deletion strains, locus YMR125W, strain sto1, stronger effect = lower value 0.982 | S. cerevisiae deletion strains, locus YMR129W, stronger effect = lower value 0.996 | S. cerevisiae deletion strains, locus YMR205C, strain PFK2, stronger effect = lower value 1.01 | S. cerevisiae deletion strains, locus YMR223W, strain ubp8, stronger effect = lower value 0.99 | S. cerevisiae deletion strains, locus YMR231W, strain pep5, stronger effect = lower value 0.994 | S. cerevisiae deletion strains, locus YMR263W, strain SAP30, stronger effect = lower value 0.993 | S. cerevisiae deletion strains, locus YMR307W, strain GAS1, stronger effect = lower value 1.04 and 0.978 | S. cerevisiae deletion strains, locus YNL067W, strain RPL9B, stronger effect = lower value 1.03 | S. cerevisiae deletion strains, locus YNL071W, strain lat1, stronger effect = lower value 1.01 | S. cerevisiae deletion strains, locus YNL128W, strain TEP1, stronger effect = lower value 1.01 and 1.02 | S. cerevisiae deletion strains, locus YNL175C, strain NOP13, stronger effect = lower value 1.02 | S. cerevisiae deletion strains, locus YNL183C, strain NPR1, stronger effect = lower value 0.923 | S. cerevisiae deletion strains, locus YNL197C, strain WHI3, stronger effect = lower value 1.02 | S. cerevisiae deletion strains, locus YNL209W, strain ssb2, stronger effect = lower value 1 | S. cerevisiae deletion strains, locus YNL224C, strain SQS1, stronger effect = lower value 0.998 | S. cerevisiae deletion strains, locus YNL233W, strain BNI4, stronger effect = lower value 1.02 | S. cerevisiae deletion strains, locus YNL248C, strain rpa49, stronger effect = lower value 0.998 | S. cerevisiae deletion strains, locus YNL250W, strain rad50, stronger effect = lower value 0.992 | S. cerevisiae deletion strains, locus YNL271C, strain bni1, stronger effect = lower value 0.994 | S. cerevisiae deletion strains, locus YNL298W, strain CLA4, stronger effect = lower value 0.993 | S. cerevisiae deletion strains, locus YNL307C, strain MCK1, stronger effect = lower value 1 | S. cerevisiae deletion strains, locus YNL322C, strain KRE1 (second series), stronger effect = lower value 1 | S. cerevisiae deletion strains, locus YNL322C, strain KRE1, stronger effect = lower value 1 | S. cerevisiae deletion strains, locus YNR049C, strain mso1, stronger effect = lower value 1.01 | S. cerevisiae deletion strains, locus YNR052C, strain pop2, stronger effect = lower value 0.991 | S. cerevisiae deletion strains, locus YOL006C, strain TOP1, stronger effect = lower value 1.03 | S. cerevisiae deletion strains, locus YOL012C, strain htz1 1.06 | S. cerevisiae deletion strains, locus YOL147C, strain pex11, stronger effect = lower value 0.991 | S. cerevisiae deletion strains, locus YOR001W, strain rrp6, stronger effect = lower value 0.989 | S. cerevisiae deletion strains, locus YOR061W, strain CKA2, stronger effect = lower value 1.01 | S. cerevisiae deletion strains, locus YOR069W, strain VPS5, stronger effect = lower value 1.01 | S. cerevisiae deletion strains, locus YOR070C, strain gyp1, stronger effect = lower value 1 | S. cerevisiae deletion strains, locus YOR080W, strain dia2, stronger effect = lower value 0.98 | S. cerevisiae deletion strains, locus YOR083W, strain WHI5 (second series), stronger effect = lower value 1.02 | S. cerevisiae deletion strains, locus YOR083W, strain WHI5, stronger effect = lower value 0.996 | S. cerevisiae deletion strains, locus YOR106W, strain vam3, stronger effect = lower value 1 | S. cerevisiae deletion strains, locus YOR136W, strain idh2, stronger effect = lower value 0.995 | S. cerevisiae deletion strains, locus YOR144C, strain elg1, stronger effect = lower value 0.994 | S. cerevisiae deletion strains, locus YOR184W, strain ser1, stronger effect = lower value 0.977 | S. cerevisiae deletion strains, locus YOR231W, strain MKK1, stronger effect = lower value 1.01 | S. cerevisiae deletion strains, locus YOR265W, strain rbl2, stronger effect = lower value 1.01 | S. cerevisiae deletion strains, locus YOR270C, strain vph1, stronger effect = lower value 1.06 | S. cerevisiae deletion strains, locus YOR290C, strain snf2, stronger effect = lower value 0.987 | S. cerevisiae deletion strains, locus YOR316C, strain cot1, stronger effect = lower value 0.996 | S. cerevisiae deletion strains, locus YPL051W, strain arl3, stronger effect = lower value 0.996 | S. cerevisiae deletion strains, locus YPL055C, strain LGE1, stronger effect = lower value 0.993 | S. cerevisiae deletion strains, locus YPL078C, strain atp4, stronger effect = lower value 1 | S. cerevisiae deletion strains, locus YPL106C, strain sse1, stronger effect = lower value 0.955 | S. cerevisiae deletion strains, locus YPL240C, strain hsp82, stronger effect = lower value 0.986 | S. cerevisiae deletion strains, locus YPL241C, strain CIN2, stronger effect = lower value 1.01 | S. cerevisiae deletion strains, locus YPL256C, strain CLN2, stronger effect = lower value 0.996 | S. cerevisiae deletion strains, locus YPR119W, strain clb2, stronger effect = lower value 0.991 | S. cerevisiae deletion strains, locus YPR141C, strain kar3, stronger effect = lower value 0.98 | S. cerevisiae deletion strains, locus YPR163C, strain tif3, stronger effect = lower value 0.999 | S. cerevisiae deletion strains, locus YPR167C, strain met16, stronger effect = lower value 0.996 | S. cerevisiae deletion strains, strain wtn01, stronger effect = lower value 1 | S. cerevisiae strains, strain wild type, stronger effect = lower value 1.01
